Values joined by “and” are separate entries in the source; they are usually repeats but may differ in a detail not shown here. Identical values can stand only once.
Legend:
[1] = target: Sphingosine kinase 1 (Homo sapiens) (UniProt Q9NYA1); conditions: at 1 µM;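 further: mean SPHK1 inhibition value reported from the GSK PKIS kinase panel screen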
[2] = target: T1, Sphingosine kinase 2 (Homo sapiens) (UniProt Q9NRA0); conditions: at 0.1 µM
T1 sequence (whole entry): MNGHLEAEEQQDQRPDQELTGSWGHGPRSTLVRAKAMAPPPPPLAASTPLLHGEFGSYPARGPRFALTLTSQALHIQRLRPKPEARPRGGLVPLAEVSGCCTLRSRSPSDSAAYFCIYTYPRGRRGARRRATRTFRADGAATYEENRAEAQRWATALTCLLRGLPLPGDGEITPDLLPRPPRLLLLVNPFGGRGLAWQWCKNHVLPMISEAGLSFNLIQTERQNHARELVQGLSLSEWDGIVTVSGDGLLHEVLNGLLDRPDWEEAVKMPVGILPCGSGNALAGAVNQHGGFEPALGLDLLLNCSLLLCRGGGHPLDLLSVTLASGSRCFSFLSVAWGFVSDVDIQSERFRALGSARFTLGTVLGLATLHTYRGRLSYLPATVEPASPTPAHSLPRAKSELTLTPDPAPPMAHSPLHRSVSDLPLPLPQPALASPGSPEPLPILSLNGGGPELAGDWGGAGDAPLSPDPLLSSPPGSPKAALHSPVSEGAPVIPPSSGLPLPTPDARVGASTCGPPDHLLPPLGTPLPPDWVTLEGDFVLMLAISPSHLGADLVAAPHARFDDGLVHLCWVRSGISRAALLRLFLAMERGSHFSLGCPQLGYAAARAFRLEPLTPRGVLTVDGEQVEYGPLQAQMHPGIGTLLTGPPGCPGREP

[3] = target: T1, Sphingosine kinase 2 (Homo sapiens); conditions: at 1 µM
[4] = target: Casein kinase II subunit alpha (Homo sapiens) (UniProt P68400); conditions: at 0.1 µM
Chain of Casein kinase II subunit alpha (Homo sapiens) (P68400 whole entry, looked up): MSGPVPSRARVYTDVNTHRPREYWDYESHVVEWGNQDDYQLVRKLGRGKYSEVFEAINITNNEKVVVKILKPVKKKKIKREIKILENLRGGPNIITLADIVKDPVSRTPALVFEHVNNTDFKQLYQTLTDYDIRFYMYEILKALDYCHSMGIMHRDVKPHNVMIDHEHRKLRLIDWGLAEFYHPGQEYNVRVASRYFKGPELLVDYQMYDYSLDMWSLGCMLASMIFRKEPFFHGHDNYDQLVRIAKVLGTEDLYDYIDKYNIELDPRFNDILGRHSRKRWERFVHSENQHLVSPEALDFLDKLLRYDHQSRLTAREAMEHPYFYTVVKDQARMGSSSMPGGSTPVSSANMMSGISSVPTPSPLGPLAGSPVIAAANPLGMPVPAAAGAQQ

[5] = target: Casein kinase II subunit alpha (Homo sapiens) (UniProt P68400); conditions: at 1 µM
[6] = target: T2, Inhibitor of nuclear factor kappa-B kinase subunit alpha (Homo sapiens) (UniProt O15111); conditions: at 0.1 µM
T2 sequence (whole entry): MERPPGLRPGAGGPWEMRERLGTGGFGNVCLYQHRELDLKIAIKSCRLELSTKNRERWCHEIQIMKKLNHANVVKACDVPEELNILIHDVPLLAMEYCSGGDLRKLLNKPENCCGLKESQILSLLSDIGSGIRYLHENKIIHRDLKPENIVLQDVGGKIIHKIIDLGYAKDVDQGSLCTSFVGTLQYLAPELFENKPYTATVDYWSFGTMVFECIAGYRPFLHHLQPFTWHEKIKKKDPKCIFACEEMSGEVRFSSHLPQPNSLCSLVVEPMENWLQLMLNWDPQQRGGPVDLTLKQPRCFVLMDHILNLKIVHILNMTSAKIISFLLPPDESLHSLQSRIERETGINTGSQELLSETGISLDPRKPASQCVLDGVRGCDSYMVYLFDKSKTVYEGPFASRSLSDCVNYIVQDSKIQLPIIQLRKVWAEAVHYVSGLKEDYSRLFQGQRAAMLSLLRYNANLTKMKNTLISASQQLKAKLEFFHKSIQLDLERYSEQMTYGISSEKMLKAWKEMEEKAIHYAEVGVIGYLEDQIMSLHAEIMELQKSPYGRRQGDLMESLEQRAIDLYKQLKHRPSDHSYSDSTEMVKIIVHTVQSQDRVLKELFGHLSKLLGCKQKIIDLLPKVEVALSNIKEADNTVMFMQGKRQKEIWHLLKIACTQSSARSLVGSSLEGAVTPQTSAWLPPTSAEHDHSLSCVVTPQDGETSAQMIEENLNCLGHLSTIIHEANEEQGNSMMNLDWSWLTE

[7] = target: T2, Inhibitor of nuclear factor kappa-B kinase subunit alpha (Homo sapiens); conditions: at 1 µM
[8] = target: T3, Inhibitor of nuclear factor kappa-B kinase subunit beta (Homo sapiens) (UniProt O14920); conditions: at 0.1 µM
T3 sequence (whole entry): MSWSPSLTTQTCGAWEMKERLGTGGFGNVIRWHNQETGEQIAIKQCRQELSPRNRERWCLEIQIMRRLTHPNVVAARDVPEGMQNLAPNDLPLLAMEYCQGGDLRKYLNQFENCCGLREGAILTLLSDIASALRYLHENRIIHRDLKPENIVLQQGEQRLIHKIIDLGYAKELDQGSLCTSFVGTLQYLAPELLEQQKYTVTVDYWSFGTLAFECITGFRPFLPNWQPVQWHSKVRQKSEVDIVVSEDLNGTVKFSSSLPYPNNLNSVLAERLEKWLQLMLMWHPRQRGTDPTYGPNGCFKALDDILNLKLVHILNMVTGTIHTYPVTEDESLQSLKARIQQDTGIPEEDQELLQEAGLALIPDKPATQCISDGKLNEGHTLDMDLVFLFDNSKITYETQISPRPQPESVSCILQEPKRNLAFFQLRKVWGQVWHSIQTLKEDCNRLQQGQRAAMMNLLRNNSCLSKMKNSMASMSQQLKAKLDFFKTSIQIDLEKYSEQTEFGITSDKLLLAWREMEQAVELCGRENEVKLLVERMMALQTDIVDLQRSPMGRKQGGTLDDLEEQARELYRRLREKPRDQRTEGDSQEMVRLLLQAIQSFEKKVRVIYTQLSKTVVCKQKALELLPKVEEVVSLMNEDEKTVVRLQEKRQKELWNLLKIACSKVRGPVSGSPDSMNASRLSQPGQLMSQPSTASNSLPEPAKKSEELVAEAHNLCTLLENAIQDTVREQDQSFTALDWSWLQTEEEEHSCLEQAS

[9] = target: T3, Inhibitor of nuclear factor kappa-B kinase subunit beta (Homo sapiens); conditions: at 1 µM
[10] = target: T4, Inhibitor of nuclear factor kappa-B kinase subunit epsilon (Homo sapiens) (UniProt Q14164); conditions: at 0.1 µM;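 further: mean inhibition of IKKε reported, from the GSK PKIS dataset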
T4 sequence (whole entry): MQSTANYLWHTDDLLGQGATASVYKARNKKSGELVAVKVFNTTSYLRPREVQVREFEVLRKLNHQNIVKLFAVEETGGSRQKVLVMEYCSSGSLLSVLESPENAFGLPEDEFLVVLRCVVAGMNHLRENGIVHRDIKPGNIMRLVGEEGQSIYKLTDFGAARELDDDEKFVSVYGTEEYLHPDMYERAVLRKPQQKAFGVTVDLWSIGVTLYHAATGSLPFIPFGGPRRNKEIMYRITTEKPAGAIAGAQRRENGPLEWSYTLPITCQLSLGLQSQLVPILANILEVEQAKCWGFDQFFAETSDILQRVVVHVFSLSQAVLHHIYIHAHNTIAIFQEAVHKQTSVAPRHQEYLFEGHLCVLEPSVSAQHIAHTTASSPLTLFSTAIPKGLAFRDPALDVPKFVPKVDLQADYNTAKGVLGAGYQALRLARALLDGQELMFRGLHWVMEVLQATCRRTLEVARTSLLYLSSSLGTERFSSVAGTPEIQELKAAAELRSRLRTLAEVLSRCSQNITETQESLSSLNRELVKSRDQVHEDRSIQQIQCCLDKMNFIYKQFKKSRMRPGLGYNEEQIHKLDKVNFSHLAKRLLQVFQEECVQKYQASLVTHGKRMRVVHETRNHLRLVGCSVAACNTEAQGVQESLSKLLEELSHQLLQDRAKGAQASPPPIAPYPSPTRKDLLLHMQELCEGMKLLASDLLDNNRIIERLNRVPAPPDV

Chain of Sphingosine kinase 1 (Homo sapiens) (Q9NYA1 whole entry): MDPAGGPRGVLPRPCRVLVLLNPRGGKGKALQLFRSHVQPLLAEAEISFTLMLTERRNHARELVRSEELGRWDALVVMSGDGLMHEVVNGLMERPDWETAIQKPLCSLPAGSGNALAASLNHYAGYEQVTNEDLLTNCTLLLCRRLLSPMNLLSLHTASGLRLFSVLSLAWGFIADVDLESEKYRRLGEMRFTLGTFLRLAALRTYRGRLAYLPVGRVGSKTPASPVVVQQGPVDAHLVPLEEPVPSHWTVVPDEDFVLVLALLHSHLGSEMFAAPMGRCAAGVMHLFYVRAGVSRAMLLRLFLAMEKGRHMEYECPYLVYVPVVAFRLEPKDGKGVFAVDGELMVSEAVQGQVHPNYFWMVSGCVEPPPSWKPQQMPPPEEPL

SMILES	inhibition [1]	inhibition [2]	inhibition [3]	inhibition [4]	inhibition [5]	inhibition [6]	inhibition [7]	inhibition [8]	inhibition [9]	inhibition [10]
CN1CCN(Cc2ccc(-c3cc4ncnc(Nc5ccc(OCc6cccc(F)c6)c(Cl)c5)c4s3)o2)CC1	3.16% and -4.57%	0.42% and -0.46%	2.36% and -0.62%	12.7% and 7.35%	3.7% and 10.5%	4.53% and 11.4%	2.93% and 6.95%	2.82% and 5.97%	3.27% and 6.18%	3.75% and 4.88%
COc1cccc(Nc2nccc(-c3cnn4ncccc34)n2)c1	-2.02%	0.58%	-1.48%	8.12%	40.9%	11.6%	53.6%	5.19%	27.1%	3.06%
CC1(C)CC(n2cnc(-c3ccc(F)cc3)c2-c2ccnc(N)n2)CC(C)(C)N1	10.6%	3.82%	-2.43%	1.44%	7.38%	1.15%	1.35%	-0.17%	-1.15%	0.1%
COc1cc(Nc2ncc(-c3ccccc3)o2)cc(OC)c1	2.45%	-0.24%	-0.57%	3.79%	3.91%	2.7%	4.19%	4.63%	7.8%	12.6%
OCCCNc1nccc(-c2c(-c3ccc(F)cc3)nn3cc(C(F)(F)F)ccc23)n1	-0.86%	1.62%	-1.3%	1.23%	6.41%	-2.66%	1.51%	1.75%	-0.39%	0.9%
COc1ccccc1-c1cc(/C=C2\C(=O)Nc3ncc(Br)cc32)cc(Br)c1O	-2.44%	2.31%	0.1%	1.59%	3.83%	0.19%	0.71%	5.58%	-0.48%	10.9%
CNC(=O)c1sc(-n2cnc3cc(OC)c(OC)cc32)cc1OCc1ccccc1C(F)(F)F	-2.69%	-1.57%	-1.5%	5.33%	1.77%	9.1%	6.49%	4.41%	2.57%	7.72%
O=C(O[C@H]1CN[C@H](C#Cc2cc3ncnc(Nc4ccc5c(cnn5Cc5ccccc5)c4)c3s2)C1)N1CCOCC1	-0.72%	0.71%	-0.03%	-2.6%	1.05%	1.12%	-2.78%	-1.3%	-0.9%	-7.28%
NS(=O)(=O)c1ccc(N/N=C2\C(=O)Nc3cccc(CCc4ccncc4)c32)cc1	3.16%	0%	-4.51%	5.35%	2.3%	-0.34%	1.3%	0.73%	-2.12%	-0.26%
CS(=O)(=O)Nc1ccc(-c2cc(-c3ccccc3)cc(C(N)=O)c2N)cc1	2.51%	-0.04%	-0.67%	0.89%	2.26%	1.46%	4.19%	6.82%	27.4%	0.29%
CS(=O)(=O)CCNCc1ccc(-c2ccc3ncnc(Nc4ccc(OCc5ccccc5)cc4)c3c2)o1	-3.83%	-0.85%	0.16%	9.29%	3.86%	4.92%	3.98%	5.26%	5.3%	5.66%
CC1=C(C(=O)Nc2ccc3[nH]nc(C)c3c2)C(c2ccc(C(F)(F)F)cc2)CC(=O)N1 (stereo not given)	-1.2%	-0.06%	-2.04%	1.79%	2.97%	3.27%	-5.37%	2.18%	0.69%	0.85%
NS(=O)(=O)c1ccc(N/N=C2\C(=O)Nc3ccc(C(=O)NCc4ccncc4)cc32)cc1	0.35%	2.9%	-0.04%	4.7%	13.1%	2.72%	0.67%	5.86%	5.23%	14.4%
COc1ccc(-c2nn3ncccc3c2-c2ccnc(Nc3ccc(F)c(F)c3)n2)cc1	-4.19%	5.2%	0%	5.76%	10.5%	3.55%	8.81%	4.66%	5.58%	9.89%
NC(=O)c1ccc2c(-c3ccnc(NCCCO)n3)c(-c3ccc(F)cc3)nn2c1	-1.09%	0.78%	-0.19%	3.49%	3.53%	8.35%	4.86%	7.11%	2.1%	4.91%

Source: ChEMBL document CHEMBL1961873, “Compounds: GSK PKIS; Assays: Nanosyn kinase panel” (2012)
